# Assay results reported in PMC8384837, “Expanding the binding specificity for RNA recognition by a PUF domain”.
# Biological target: PUM1 PUF domain R5-GRY (Homo sapiens, UniProt Q14671 828-1176, C1007G;Q1011Y)
# Assay: yeast three-hybrid, YBZ-1, SC-Leu-His + 0.5 mM 3-AT, 4 days
# Settings: tags: N-Gal4 AD-HA kept; label: inside an RPR1-promoter hybrid RNA with tandem MS2 sites; ssRNA
# Summary of the method: (§1)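 The interaction score is the log change in variant frequency from input to selection. Scores were computed in log2 with a pseudocount of 1 for absent variants, using Illumina sequencing of PCR-amplified repeat regions. The input came from four days on SC-Leu and the selection from four days on SC-Leu-His + 0.5 mM 3-AT. The cells were strain YBZ-1 (LexA–MS2 coat fusion, HIS3 reporter) co-expressing Pumilio-1 PUF domain libraries and matching RNA elements from a centromeric plasmid.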
row,Sequence,binding signal
1,GGCUAGAACUAGUGGAUCCCCCGGCGCCCGGCGGCUCGAGCCCGGGUAAGUGUUAAUAGUCUGCAUGCCGCCGGGCGCCAUGCCUGCAGGUCGACUCUAGAAAACAUG,3.13 log2 enrichment (interaction score)
2,GGCUAGAACUAGUGGAUCCCCCGGCGCCCGGCGGCUCGAGCCCGGGUAAGUGUCAAUAGUCUGCAUGCCGCCGGGCGCCAUGCCUGCAGGUCGACUCUAGAAAACAUG,0.08 log2 enrichment (interaction score)
3,GGCUAGAACUAGUGGAUCCCCCGGCGCCCGGCGGCUCGAGCCCGGGUAAGUGUAAAUAGUCUGCAUGCCGCCGGGCGCCAUGCCUGCAGGUCGACUCUAGAAAACAUG,3.42 log2 enrichment (interaction score)

# Biological target: PUM1 PUF domain R4-TPV (Homo sapiens, UniProt Q14671 828-1176, N971T;H972P;Q975V)
# Assay: as above
# Settings: tags: N-Gal4 AD-HA kept; label: inside an RPR1-promoter hybrid RNA with tandem MS2 sites; ssRNA
# Summary of the method: as §1
row,Sequence,binding signal
1,GGCUAGAACUAGUGGAUCCCCCGGCGCCCGGCGGCUCGAGCCCGGGUAAGUGUAUAUAGUCUGCAUGCCGCCGGGCGCCAUGCCUGCAGGUCGACUCUAGAAAACAUG,2.96 log2 enrichment (interaction score)
2,GGCUAGAACUAGUGGAUCCCCCGGCGCCCGGCGGCUCGAGCCCGGGUAAGUGUACAUAGUCUGCAUGCCGCCGGGCGCCAUGCCUGCAGGUCGACUCUAGAAAACAUG,2.89 log2 enrichment (interaction score)
3,GGCUAGAACUAGUGGAUCCCCCGGCGCCCGGCGGCUCGAGCCCGGGUAAGUGUAAAUAGUCUGCAUGCCGCCGGGCGCCAUGCCUGCAGGUCGACUCUAGAAAACAUG,2.59 log2 enrichment (interaction score)
